# In ChEMBL document CHEMBL1201862, “PubChem BioAssay data set” (2004):
# Screen size: about 400,000 compounds; about 2,100 (0.53%) were called active. Roughly 14% stayed inconclusive and do not appear here. No rule for the calls is given here. Shown is part of a subset that was picked to be rich in actives.
# Biological target: Ataxin-2 (Homo sapiens) (UniProt Q99700)
# Assay: qHTS for Inhibitors of ATXN expression.
# Format: functional
# Ataxin-2 (Homo sapiens), sequence (Q99700 whole entry): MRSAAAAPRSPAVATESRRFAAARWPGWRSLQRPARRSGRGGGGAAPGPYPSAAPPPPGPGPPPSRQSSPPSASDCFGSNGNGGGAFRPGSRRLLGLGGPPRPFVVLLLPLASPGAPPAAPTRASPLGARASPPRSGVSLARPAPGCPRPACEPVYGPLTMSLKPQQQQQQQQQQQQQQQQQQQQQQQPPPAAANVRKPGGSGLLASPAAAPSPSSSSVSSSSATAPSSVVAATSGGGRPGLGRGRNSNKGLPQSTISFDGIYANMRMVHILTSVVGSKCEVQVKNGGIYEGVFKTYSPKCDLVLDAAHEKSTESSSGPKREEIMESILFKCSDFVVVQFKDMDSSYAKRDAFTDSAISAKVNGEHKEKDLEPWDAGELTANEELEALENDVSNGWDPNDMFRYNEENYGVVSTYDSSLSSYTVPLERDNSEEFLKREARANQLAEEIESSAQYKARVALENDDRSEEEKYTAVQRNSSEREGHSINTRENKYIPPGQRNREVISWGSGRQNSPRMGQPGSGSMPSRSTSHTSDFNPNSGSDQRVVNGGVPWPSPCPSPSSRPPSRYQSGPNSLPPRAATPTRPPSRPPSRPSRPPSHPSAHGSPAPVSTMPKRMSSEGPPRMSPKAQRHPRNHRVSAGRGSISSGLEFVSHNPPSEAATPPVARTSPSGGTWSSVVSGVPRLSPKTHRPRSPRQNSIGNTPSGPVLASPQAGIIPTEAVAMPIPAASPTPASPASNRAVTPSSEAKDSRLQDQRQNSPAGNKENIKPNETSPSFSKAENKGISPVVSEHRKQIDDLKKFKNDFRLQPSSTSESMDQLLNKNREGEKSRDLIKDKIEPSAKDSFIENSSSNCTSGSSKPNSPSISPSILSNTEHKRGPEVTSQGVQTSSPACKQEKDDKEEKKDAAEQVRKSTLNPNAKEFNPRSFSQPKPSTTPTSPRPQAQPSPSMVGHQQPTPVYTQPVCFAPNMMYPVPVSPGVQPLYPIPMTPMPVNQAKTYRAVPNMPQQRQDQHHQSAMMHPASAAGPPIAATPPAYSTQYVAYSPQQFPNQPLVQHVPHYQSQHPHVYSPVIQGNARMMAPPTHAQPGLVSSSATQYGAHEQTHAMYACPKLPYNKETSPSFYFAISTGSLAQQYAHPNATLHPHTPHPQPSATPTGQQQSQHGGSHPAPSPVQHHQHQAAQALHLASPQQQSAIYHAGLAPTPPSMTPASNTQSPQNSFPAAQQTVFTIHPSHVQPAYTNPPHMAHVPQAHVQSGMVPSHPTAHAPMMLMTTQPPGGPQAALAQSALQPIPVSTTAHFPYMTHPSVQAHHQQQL
row,Compound,Potency
1,CCOc1ccc(C(=O)COC(=O)Cn2[nH]c(=O)c3ccccc3c2=O)cc1,inactive
2,CN1C(=O)/C(=C\c2ccc(N(C)C)cc2)OC1=S,inactive
3,COc1cccc2c3c(c(C)nc12)CCN3c1ccccc1,inactive
4,NC(=O)c1nc(-c2ccccc2)c(-c2ccccc2)nc1O,inactive
5,COCCCN=C(S)NCCNc1nc2c(C)c(C)ccc2cc1C#N,inactive
6,Cc1cc(F)ccc1S(=O)(=O)Nc1ccccc1C(=O)Nc1ccccc1-c1nc2ccccc2[nH]1,39.8 µM (active)
7,O=[N+]([O-])c1cc([N+](=O)[O-])c2[nH]nc(-c3ccccc3)c2c1,inactive
8,O=C(c1cccc(Cl)c1)N(Cc1ccco1)C1CCS(=O)(=O)C1 (stereo unspecified),inactive
9,COc1ccc(C2=NN(c3ccccc3)C(c3cccs3)C2)cc1 (stereo unspecified),inactive
10,CCCN(CCC)S(=O)(=O)c1ccc(C(=O)OCCN2C(=O)c3cccc4c(N5CCOCC5)ccc(c34)C2=O)cc1,inactive
11,COc1ccc(C(CNC(=O)COc2c(C)cc(C)cc2C)N2CCOCC2)cc1 (stereo unspecified),inactive
12,CC(=O)c1ccccc1NC(=O)COC(=O)c1cc[n+]([O-])cc1,inactive
13,COc1ccc2[nH]c(CN3CCN(CCC(C)C)C(CCO)C3)c(C)c2c1 (stereo unspecified),inactive
14,Cc1nn(Cc2ccccc2)c(C)c1/C=N/NC(=O)CNc1cccc(C(F)(F)F)c1,inactive
15,CC(=O)Nc1cccc(C(=O)/C=C/c2ccc(Br)cc2)c1,20 µM (active)
16,N#Cc1c(N)n(-c2cccc(C(=O)O)c2)c2nc3ccccc3nc12,inactive
17,C/C(=N\Nc1nc(C)c(C)s1)c1ccc([N+](=O)[O-])cc1,37.7 µM (active)
18,CCc1ccc(N(C(=O)c2snc(C(N)=O)c2N)C(C(=O)NC2CCCC2)c2ccncc2)cc1 (stereo unspecified),inactive
19,Cc1cccc(NC(=O)NNC(=O)c2cc3ccccc3cc2O)c1C,inactive
20,Cn1c2ccccc2c(=O)c2cc(NCCCN3CCOCC3)ccc21,inactive
21,CCCCNC(=O)c1ccc(/C=C2\Oc3ccccc3N(C)C2=O)cc1,inactive
22,CCOC(=O)Cc1c(C)c2ccc(N(CC)CC)cc2oc1=O,inactive
23,N#C/C(=C\c1c(N2CCOCC2)nc2ccccn2c1=O)C(=O)NC1CCS(=O)(=O)C1 (stereo unspecified),inactive
24,COc1ccc(NC(=O)c2c(NCc3sccc3C)sc3c2CCCCC3)c(OC)c1,39.8 µM (active)
25,Cc1cccc2cc3c(N)c(C(=O)N4CCc5ccccc54)sc3nc12,inactive
26,CCO/C(O)=C(\C#N)c1cc(C)c2ccccc2n1,inactive

row,Compound,Potency
1,O=C(Nc1nc2n(n1)C(c1ccc(Cl)cc1)C=C(c1ccccc1)N2)c1ccco1 (stereo unspecified),inactive
2,O=C(Nc1cccc(Br)c1)C1CCCC1,inactive
3,COc1ccc(OC)c(NC(=O)COC(=O)c2ccc(OC)c(S(=O)(=O)N3CCOCC3)c2)c1,inactive
4,O=C(O)c1ccc(S(=O)(=O)N2CCC(NC(=O)C3CCCCC3)CC2)cc1,inactive
5,Cc1cc(Nc2cccc(Cl)c2)nc2ccc(NC(=O)COc3ccc(Cl)cc3)cc12,inactive
6,CCCn1nc(NC(=O)CC(C)C)c2cc3cccc(C)c3nc21,inactive
7,COc1ccc(/C=C2\SC(=S)N(NS(=O)(=O)c3ccccc3)C2=O)c(OC)c1,39.8 µM (active)
8,O=C(O)c1cc(-c2c[nH]c3ccccc23)nc2ccc3ccccc3c12,inactive
9,COc1ccc(NC(=O)c2c(NC(=O)CCC(=O)O)sc3c2CCCCC3)cc1,inactive
10,NNC(=O)c1oc2nc(-c3ccc(Cl)cc3)cc(-c3ccccc3)c2c1N,inactive
11,COCCn1c2nc(=O)n(-c3ccccc3)c(=O)c-2nc2ccccc21,inactive
12,CN1C(=O)/C(=N\CCc2ccccc2)c2c3ccccc3c(O)c3cccc1c23,inactive
13,O=C(c1ccccc1)c1ccc2cc(O)ccc2c1,inactive
14,OCCNc1nc(Nc2ccc(Br)cc2)nc2ccccc12,inactive
15,CSCCC(NC(=O)COc1ccccc1)C(=O)NCCOc1ccccc1 (stereo unspecified),inactive
16,COc1cc(/C=N/NC(=O)c2ccccn2)cc2c1OCO2,inactive
17,Cc1cc(C(=O)Nc2ccc(Cl)c(S(=O)(=O)N3CCOCC3)c2)c2ccccc2n1,inactive
18,COc1ccc(-c2c(C)nn3c(N4CCOCC4)cc(C)nc23)cc1OC,inactive
19,COc1cc2c(cc1NC(=O)C(Cl)Cl)-c1ccc(NC(=O)C(Cl)Cl)cc1C2,16.8 µM (active)
20,CCOc1cc(/C=C2/C(=O)ON=C2C)cc(Br)c1O,inactive
21,COc1ccc(Nc2cc(C)c3cc(NC(=O)c4cc(OC)cc(OC)c4)ccc3n2)cc1,inactive
22,Cc1c(CCC(=O)NCCc2ccccc2)c(=O)oc2cc(O)ccc12,inactive
23,Cc1ccc(C(C(=O)NCC2CCCO2)N(C(=O)c2snc(C(N)=O)c2N)c2ccccc2F)o1 (stereo unspecified),inactive
24,COc1ccc2nc(C)cc(SCC(=O)N/N=C/c3cccc4ccccc34)c2c1,22.4 µM (active)
25,COc1cccc(OCC(=O)Nc2ccccc2-c2ccccc2)c1,inactive
26,Cc1ccc(NC(=O)c2sc3nc(-c4ccc(F)cc4)ccc3c2N)cc1F,inactive

row,Compound,Potency
1,CC1CCCCC1NC(=O)c1cc2c(=O)n3ccccc3nc2n1C (stereo unspecified),inactive
2,Cc1nc2c(S(=O)(=O)c3ccccc3)cnn2c(C)c1C,inactive
3,CC(=O)NC1=NC(=O)/C(=C/c2cc(C)n(-c3cccc(C(=O)O)c3)c2C)S1,inactive
4,N=c1c2c(-c3ccccc3)c(-c3ccccc3)n(Cc3ccccc3)c2ncn1CCCn1ccnc1,35.5 µM (active)
5,CCCCCCN1C[C@H](n2cc(-c3ccc(F)cc3)nn2)[C@@H](O)C[C@@H]1c1ccc(C)cc1,39.8 µM (active)
6,CCc1cc(C(=O)c2ccc(C)cc2)c(NC(=O)CCl)s1,31.6 µM (active)
7,C=CCC[C@@H](Cc1ccc(F)cc1)C(=O)OC[C@H](Cc1c[nH]c2ccccc12)NC(=O)[C@@H](CC=C)CC(=O)NCCO,39.8 µM (active)
8,CC(=O)N1CCc2c(sc3c2c(=O)n(-c2ccccc2Cl)c(=O)n3Cc2cccc(C)c2)C1,35.5 µM (active)
9,CCOC(=O)C1=C(Nc2ccccc2)S/C(=C\c2ccc(OCC(=O)O)c(OCC)c2)C1=O,inactive
10,CCN(C(=O)COc1cccc2cccnc12)C1CCS(=O)(=O)C1 (stereo unspecified),inactive
11,CCOc1ccc(S(=O)(=O)N2CCN(C)CC2)cc1NC(=O)c1ccccc1F,inactive
12,Cc1c(O)ccc2c(CN3CCN(C/C=C/c4ccccc4)CC3)cc(=O)oc12,inactive
13,c1ccc(-c2nnc(SCC3CCCCO3)nc2-c2ccccc2)cc1 (stereo unspecified),inactive
14,COc1ccc(OC)c(/C=C2\Oc3cc(OCC(=O)N4CCC[C@H]4C(=O)O)ccc3C2=O)c1,inactive
15,CC1CCN(c2nc(CN3CCCCC3)nc3scc(-c4ccccc4)c23)CC1,22.4 µM (active)
16,CC(C)=CCC/C(C)=C/CNC(=O)C[C@H]1C[C@H](C(=O)N2CCOCC2)[C@@]2(CCC3CCCC3)c3[nH]c4cc(CCC(=O)N(C)C)ccc4c3CCN2C1=O,35.5 µM (active)
17,Cc1cccc2c(SCC(N)=O)nc(-c3ccccc3)nc12,inactive
18,CCc1ccccc1-n1c(N)c(C(=O)OC)c2nc3ccccc3nc21,inactive
19,CCOC(=O)c1cc2c(=O)n3cccc(C)c3nc2n(Cc2ccco2)/c1=N/C(=O)c1ccccc1,inactive
20,COc1cc(/C=C/C(=O)Nc2ccc(S(=O)(=O)Nc3onc(C)c3C)cc2)cc(OC)c1OC,inactive
21,CN(C)C(=S)N=Nc1[nH]c2ccccc2c1O,1.12 µM (active)
22,OCc1ccccc1-c1ccc2nccn2c1,inactive
23,COc1cc(/C=N/Nc2nc(-c3ccc(S(=O)(=O)N(C)C)cc3)cs2)ccc1O,35.5 µM (active)
24,CC(=O)c1ccc(OCC(=O)OC(C)C(=O)NC2CCCCC2)cc1 (stereo unspecified),inactive
25,N#C/C(=C\c1c(Oc2ccc(Cl)cc2)nc2ccccn2c1=O)C(=O)NC1CCS(=O)(=O)C1 (stereo unspecified),inactive
26,Cc1ccc(-c2nc3sc(CCNC(=O)c4ccc(Br)o4)c(C)n3n2)cc1,35.5 µM (active)

row,Compound,Potency
1,Cc1cccc(C)c1NC(=O)COC(=O)c1c2c(nc3ccccc13)/C(=C\c1ccc3c(c1)OCO3)CCC2,inactive
2,COC(=O)c1c(N=C(S)NNC(=O)c2ccc(Cl)s2)sc(C(=O)N(C)C)c1C,39.8 µM (active)
3,CCC(c1ccc(O)c(O)c1)C(CC)c1ccc(O)c(O)c1 (stereo unspecified),31.6 µM (active)
4,CC(C)(C)C1CCC(CN2C(Nc3ccccc3)=NC[C@@H]2Cc2ccccc2)CC1 (stereo partly specified),25.1 µM (active)
5,COc1ccc(NC(=O)c2sc3nc(C)c(C(=O)Nc4ccc(C)cc4C)c(-c4ccccc4Cl)c3c2N)cc1,inactive
6,Cc1nc(N/N=C/c2ccc(Br)cc2)cc(N2CCOCC2)n1,inactive
7,O=C(OCC(=O)N1CCN(c2ccc(F)cc2)CC1)c1cnc2ccccc2n1,inactive
8,Cc1ccccc1CS(=O)(=O)Cc1ccc(C(=O)NCCCN2CC(C)CC(C)C2)o1 (stereo unspecified),8.91 µM (active)
9,CCOc1ccc(N(C)S(=O)(=O)c2c[nH]cn2)cc1,inactive
10,CCc1nc2sc(C(C)=O)c(N)c2c2c1CCCC2,inactive
11,CCOC(=O)c1c(NC(=O)C2=C(C)N=C(S)NC2c2ccc(C)cc2)sc(C)c1C (stereo unspecified),inactive
12,O=C1/C(=C/c2ccco2)Oc2c1ccc(O)c2CN1CCCCC1,inactive
13,CC(C)NCC(O)Cn1c2c(c3ccccc31)CCc1c-2cnn1-c1ccccc1 (stereo unspecified),25.1 µM (active)
14,CC(=O)c1c(C)[nH]c(C(=O)Nc2ccc(N3CCCCCC3)cc2)c1C,inactive
15,COc1ccc(-c2nnc(SCc3cc(=O)c4cc(C)cc(C)c4[nH]3)n2C)cc1,17.8 µM (active)
16,CNC(=O)c1ccc(NC(=O)C2CCN(S(=O)(=O)c3cccc(C(F)(F)F)c3)CC2)cc1,inactive
17,CCN(CC)CCn1c(=N)n(CC(=O)c2ccc(Br)s2)c2ccccc21,inactive
18,O=C(c1ccccn1)N(c1ccccc1)C1(C(=O)NC2CCCCC2)CCCCC1,inactive
19,Nc1ccc(N=Nc2ccc(O)cc2)c(N)n1,21.2 µM (active)
20,O=S(=O)(Nc1ccc(C(O)(C(F)(F)F)C(F)(F)F)cc1)c1ccc(Cl)c2nonc12,22.4 µM (active)
21,COC(=O)c1ccc(C2C(C#N)=C(N)Oc3cc(O)ccc32)cc1 (stereo unspecified),inactive
22,C[C@@H]1CN([C@@H](C)CO)S(=O)(=O)c2ccc(Br)cc2O[C@H]1CN(C)C(=O)Nc1ccc(C(F)(F)F)cc1,35.5 µM (active)
23,Cc1ccccc1CS(=O)(=O)c1nnc([C@H](Cc2ccccc2)NC(=O)OC(C)(C)C)o1,35.5 µM (active)
